Values joined by “and” are separate entries in the source; they are usually repeats but may differ in a detail not shown here. Equal values may be shown once. Results filed as inconclusive are left out. Entries that show only a call come without a potency. Active and inactive are the calls of the source. Calls come from the whole dose curve; as a rule, active = well fitted curve in the direction sought with a large enough effect; inconclusive = small, poorly fitted or top-dose-only effect, or another doubt; inactive = no such curve, though single readings can be large; an effect the other way counts as inactive or inconclusive.
Tests used:
[1] = Primary qHTS for inhibitors of nuclear receptor binding SET domain protein 2 (NSD2) in an isogenic RCH-ACV NSD2 p.E1099K mutant (9B) (AID 1645876)
[2] = Primary qHTS for inhibitors of nuclear receptor binding SET domain protein 2 (NSD2) in an RCH-ACV wild type WT cells (2C) (AID 1645877)
Note: nearly all actives have a fitted effect of over 70% in size.
Potency is the fitted concentration of half-maximal effect.

SMILES | Potency [1] | Potency [2]
CC1(C)OC[C@@H](COC(=O)CCc2ccc(OC[C@@H](O)CNCCNC(=O)N3CCOCC3)cc2)O1 | inactive | inactive
OC(CCN1CCCCC1)(c1ccccc1)c1ccccc1 | inactive | inactive
OC[C@H]1O[C@@H](n2cnc3c(=S)nc[nH]c32)[C@H](O)[C@@H]1O | 473 nM (active) | 422 nM (active)
CC(=O)Nc1c(I)cc(I)c(C(=O)O)c1I | inactive | inactive
CCCN1CCCC[C@H]1C(=O)Nc1c(C)cccc1C | inactive | inactive
Cc1nc2n(c(=O)c1CCN1CCC(c3noc4cc(F)ccc34)CC1)CCC[C@H]2O | inactive | inactive
CN1CCC[C@@H]1c1cccnc1 | inactive | inactive
CC(=O)N/N=C/c1ccc([N+](=O)[O-])o1 | 9440 nM (active) | 8410 nM (active)
Cc1cc(=O)n(-c2ccccc2)n1C | inactive | inactive
CC1(C)O[C@@H]2C[C@H]3[C@@H]4C[C@H](F)C5=CC(=O)C=C[C@]5(C)[C@H]4[C@@H](O)C[C@]3(C)[C@]2(C(=O)CO)O1 | inactive | 16.6 nM (active)
O=c1[nH]c(=O)n([C@H]2C[C@H](O)[C@@H](CO)O2)cc1C(F)(F)F | 596 nM (active) and 1.05 µM (active) | 106 nM (active) and 662 nM (active)
NC[C@H]1O[C@H](O[C@H]2[C@H](O)[C@@H](O[C@H]3O[C@H](CO)[C@@H](O)[C@H](N)[C@H]3O)[C@H](N)C[C@@H]2N)[C@H](N)[C@@H](O)[C@@H]1O | inactive | inactive
